# In the library only some 7.6% were active in any assay of this set; here they are far more common.
# M1 antag = antagonists of rat M1 muscarinic receptor; Muscarinic acetylcholine receptor M1 (Rattus norvegicus), P08482; CHO-M1 cells, Fluo-4 calcium, ACh EC80 antagonist mode; stronger effect = lower value; B-score at 10 µM; 3.4% of 64,000 active;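 active = calcium fluorescence response, raw or row-and-column corrected B-score, differing from the plate sample mean either way at a set confidence level, mostly lower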
# M1 ag = M1 muscarinic receptor agonists, primary screen, CHO-M1 cells, Fluo-4 calcium, agonist mode | Muscarinic acetylcholine receptor M1 | Fluo-4 calcium fluorescence; stronger effect = higher value | B-score at 10 µM | 3% of 64,000 active | AID 626, 2007;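 active = fluorescence rise, raw or as B-score row- and column-corrected plate score, outside the 99.7% band of its plate's samples, either direction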
# Cav3 T inh = Cav3.2 calcium influx blockers – cell-based, Fluo-4 calcium fluorescence, FDSS, MLSMR library, primary screen; B-score at 10 µM; Voltage-dependent T-type calcium channel subunit alpha-1H (Homo sapiens), O95180; Cav3.2-expressing cells; stronger effect = lower value; 4% of 100,000 active;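 active = single-dose well whose peak fluorescence ratio is a statistical outlier from its plate by either plate-standardised score or position-corrected B-score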
# PLAP activator = PLAP enzyme activators, biochemical, luminescence, HTS; Alkaline phosphatase, placental type (Homo sapiens), P05187; purified PLAP enzyme, luminescent substrate read-out; stronger effect = higher value; activation fold at 20 µM; 1.2% of 96,000 active; in the data active = activation fold above about 2
# Target sequence (P05187 whole entry, looked up): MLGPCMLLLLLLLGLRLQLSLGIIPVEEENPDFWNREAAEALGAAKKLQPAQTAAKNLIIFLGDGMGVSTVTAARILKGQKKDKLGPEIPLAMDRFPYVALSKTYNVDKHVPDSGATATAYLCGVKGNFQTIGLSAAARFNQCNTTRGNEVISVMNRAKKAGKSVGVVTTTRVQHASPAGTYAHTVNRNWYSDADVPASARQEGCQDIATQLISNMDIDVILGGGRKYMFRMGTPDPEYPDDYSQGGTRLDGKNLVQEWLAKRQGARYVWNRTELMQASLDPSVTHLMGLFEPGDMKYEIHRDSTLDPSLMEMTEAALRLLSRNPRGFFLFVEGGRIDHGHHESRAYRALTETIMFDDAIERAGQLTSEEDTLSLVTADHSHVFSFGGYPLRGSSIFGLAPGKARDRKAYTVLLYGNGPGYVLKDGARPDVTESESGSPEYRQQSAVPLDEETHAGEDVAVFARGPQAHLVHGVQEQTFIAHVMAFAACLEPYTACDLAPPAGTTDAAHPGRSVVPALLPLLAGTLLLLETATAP
# M1 ag confirm = rat M1 muscarinic receptor agonists, confirmation, CHO-M1 cells, Fluo-4 calcium, duplicate retest | shares compounds with M1 ag | Fluo-4 calcium fluorescence, agonist mode; actives lie on both sides | fluorescence change (max-min) at 10 µM | 19% of 1,700 active;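 active = fluorescence change differs from the solvent-only DMSO control mean at a set confidence level in both duplicate runs; inconclusive = differs from solvent-only control mean in just one of two runs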;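 also: an EC20 dose of acetylcholine follows compound addition during the same imaging run; raw fluorescence intensity difference in instrument units with no normalization to controls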
# M4 ag counter = agonist activity at rat M4 receptor, confirmation, counter-screen for M1 allosteric modulator project, cell-based, agonist mode; shares compounds with M1 ag; CHO M4/Gqi5 cells, Fluo-4 calcium fluorescence; actives lie on both sides; fluorescence change (max-min) at 10 µM; 9% of 1,700 active; AID 1741, 2009;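 active = fluorescence change differing from the plate's solvent-only control wells at 99.7% confidence in both duplicates, whether higher or lower; inconclusive = differs from solvent controls in only one of two duplicates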
# M1 antag confirm = rat M1 muscarinic receptor antagonists, confirmation, CHO cells, Fluo-4 calcium, duplicate | 43% of 1,700 active | AID 677, 2007 | shares compounds with M1 antag | ACh EC80 antagonism; stronger effect = lower value | calcium response (max-min fluorescence) at 10 µM;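 active = calcium response below the same-plate mean of wells given acetylcholine alone at its 80%-effect dose, minus 3 SD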;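 also: raw fluorescence intensity difference in arbitrary instrument units and not normalized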
# mGluR4 antag = human mGluR4 response to M1 antagonist hits, M1 allosteric modulator project, cell-based, antagonist mode, secondary assay 1; 0.9% of 1,700 active; shares compounds with M1 antag; fluorescence response (max-min) at 10 µM; CHO-mGluR4 calcium flux, Fluo-4 fluorescence, glutamate EC80; stronger effect = lower value;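 active = fluorescence response below the plate's average for near-maximal glutamate wells, less 3 SD of those wells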;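 also: raw unnormalized fluorescence span taken in the window right after glutamate addition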
# Active calls of the source: *; ? = inconclusive; . = no result given.
SMILES,M1 antag,M1 ag,Cav3 T inh,PLAP activator,M1 antag confirm,mGluR4 antag,others
CN1C(=O)C2C[C@@]3(Br)c4ccccc4N(OOSc4ccccc4)[C@H]3N2C(=O)[C@@H]1Cc1ccccc1 (stereo partly specified),.,.,-0.66,.,.,.,
CCc1nc(N2CCNCC2)c(C#N)c2c1CSC(C)(C)C2,-5.2*,-0.98,.,1.7,264*,211,
CN1CCC(N(C)c2ncnc3ccc(Br)cc23)CC1,-0.9*,-0.34,0.03,1,516,244,
COC(=O)C1=C(c2cccc(OC)c2OC)C[C@@H]2CC[C@H]1N2C(=O)N1CCOCC1,.,.,0.91,.,.,.,
COC(=O)C(O)(c1ccc(N(C)S(=O)(=O)c2ccccc2)cc1)C(F)(F)F (stereo unspecified),-11*,-0.52,-0.86,1.2,629,259,
CCCCOc1ccc(CN2CCN(CC)CC2)cc1,.,.,0.15,0.9,.,.,
CNCC(O)c1cccc(OC(=O)c2ccccc2C)c1 (stereo unspecified),0.58,-3.3*,.,0.9,.,.,M1 ag confirm=-14;M4 ag counter=?
Cc1nc2ccccc2c(=O)n1-c1ccccn1,-0.12,0.34,0.97,0.9,.,.,
C=CCC1(CN2CCCCCC2=O)C(=O)NC(=O)NC1=O,-0.48,-0.64,1,0.9,.,.,
CC(C)c1cccc(C(C)C)c1OCCn1ccnc1,-2*,0.038,-1.4,0.6,416*,238,
CC(N)C(=O)c1ccco1 (stereo unspecified),-0.47,0.34,.,1,.,.,
CCn1nc(-c2ccccc2)nc2c(=O)n(C)c(=O)nc1-2,-0.41,25*,-1.7,.,.,.,M1 ag confirm=187*;M4 ag counter=?
Nc1ccccc1C(=O)c1ccccc1,0.16,0.13,0.18,0.8,.,.,
CCN1CCN(Cc2cc(Br)cc(Br)c2O)CC1,.,.,-0.022,1.6,.,.,
COc1cc(Br)cc(CN2CCN(C)CC2)c1O,-3.9*,-0.82,1.1,1.2,378*,278,
CC(=O)N1N=C2C3CCN(CC3)C2C1c1cccc2ccccc12 (stereo unspecified),.,.,0.18,.,.,.,
Oc1ccc(C2NCc3ccccc3-n3cccc32)cc1Cl (stereo unspecified),-3.5*,-1.8,-1.6,1.5,579,248,
CC1(C)CN=C(NCc2ccccc2Cl)S1,-5.1*,1,-0.17,0.8,350*,193,
COc1ccccc1CC1/C(=N/O)C2CCN1CC2 (stereo unspecified),-2.6*,0.0037,-0.087,1,540,245,
CN(C)CCN=Cc1c(O)n(Cc2ccco2)c(=O)[nH]c1=O,.,.,-0.47,1.1,.,.,
N[C@@H]1CCCC[C@H]1N.O=C(O)C(=O)O.[Pt],.,.,-1.1,.,.,.,
Cn1c(O)c(/C=N/c2ccccn2)c(=O)n(C)c1=O,0.38,1.6,1.2,1,.,.,
CC(=NCCN1CCCCC1)c1c(O)n(Cc2ccccc2)c(=O)[nH]c1=O,-2.4*,0.14,0.56,1.4,562,228,
c1cc2n(c1)-c1c(ccc3c1OCO3)CNC2c1ccc2c(c1)OCO2 (stereo unspecified),-10*,-1.7,-1.6,1.3,305*,242,
CCCCCCOc1ccc(CN2CCN(CCO)CC2)cc1,-5.3*,-0.56,0.83,1.7,366*,306,
SMILES,M1 antag,M1 ag,Cav3 T inh,PLAP activator,M1 antag confirm,mGluR4 antag,others
Cc1cccnc1-n1c(C)nc2ccccc2c1=O,.,.,-0.42,1,.,.,
Nc1ccccc1C(=O)OC1CSC1,-6.2*,0.24,0.19,0.9,668,241,
O=c1[nH]c(=O)n(Cc2ccco2)c(O)c1C=NCCCn1ccnc1,-2.8*,-0.38,.,0.8,672,262,
COc1ccc(C2NCc3ccc4c(c3-n3cccc32)OCO4)cc1O (stereo unspecified),-2.2*,-2.3,-2.5,1.2,108*,232,
O=C(CCC(=O)N1CCC2(CC1)OCCO2)Nc1nnc(C(F)(F)F)s1,0.013,-0.61,0.75,1.2,.,.,
CCCCn1c(O)c(C(CC)=NCc2ccc3c(c2)OCO3)c(=O)[nH]c1=O,-0.8,4.3*,-5.1*,0.9,.,.,M1 ag confirm=5.3;M4 ag counter=-24
O=S1(=O)CC2(N3CCOCC3)CCCCCCC21 (stereo unspecified),0.45,2.9*,-0.039,1,.,.,M1 ag confirm=-12;M4 ag counter=-39
O=c1c2ccccc2nc(-c2ccccc2)n1-n1cccc1,-2*,0.97,-0.19,0.9,632,249,
NC(=O)C1(N2CCCCC2)CCN(Cc2ccccc2)CC1,0.68,-0.22,0.3,1,.,.,
C=CCn1c(O)c(C(C)=NCCN2CCCCC2)c(=O)[nH]c1=O,.,.,0.34,1,.,.,
CCCCOc1ccc(CN2CCN(CCO)CC2)cc1,-4.8*,-0.041,0.29,1,310*,210,
O=P(C(Cl)Cl)(N1CCCCC1)N1CCCCC1,.,.,-0.0054,1.1,.,.,
C=CCn1c(O)c(C(CC)=NCCC2=CCCCC2)c(=O)[nH]c1=O,.,.,0.25,0.9,.,.,
Cc1ccc(C(=O)C2CN3CCC2CC3)cc1 (stereo unspecified),-2.5,12*,-0.15,0.8,.,.,M1 ag confirm=-18;M4 ag counter=?
O=C(Cc1ccccc1)OCCN1CCCCC1,-3.5*,1.2,0.3,1,507*,242,
CCN(CC)CCCN=C(C)c1c(O)n(-c2ccc(C)cc2)c(=O)[nH]c1=O,-0.061,-0.039,-0.27,0.9,.,.,
Cc1nc2ccccc2c(=O)n1-n1cnnc1,-2.7*,-0.7,-0.033,1,726,236,
